In PubChem BioAssay (NCATS):
Records with an inconclusive call do not appear. Activity calls are given as the source filed them. The call rests on the fitted dose curve; in most records, active means well fitted curve in the direction sought with a large enough effect; inconclusive means small, poorly fitted or top-dose-only effect, or another doubt; inactive means no such curve, though single readings can be large; an effect the other way counts as inactive or inconclusive.

What was measured:
[1] = target: ATP-dependent 6-phosphofructokinase (Trypanosoma brucei brucei) (UniProt O15648); test: qHTS Assay to Find Inhibitors of T. brucei phosphofructokinase: hit validation (AID 492961);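 further: luminescence reports ADP formed as PFK phosphorylates fructose-6-phosphate with ATP; on the % scale 0 is the no-effect control and ±100 the full control effect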
Sequence of ATP-dependent 6-phosphofructokinase (Trypanosoma brucei brucei) (O15648 whole entry, looked up): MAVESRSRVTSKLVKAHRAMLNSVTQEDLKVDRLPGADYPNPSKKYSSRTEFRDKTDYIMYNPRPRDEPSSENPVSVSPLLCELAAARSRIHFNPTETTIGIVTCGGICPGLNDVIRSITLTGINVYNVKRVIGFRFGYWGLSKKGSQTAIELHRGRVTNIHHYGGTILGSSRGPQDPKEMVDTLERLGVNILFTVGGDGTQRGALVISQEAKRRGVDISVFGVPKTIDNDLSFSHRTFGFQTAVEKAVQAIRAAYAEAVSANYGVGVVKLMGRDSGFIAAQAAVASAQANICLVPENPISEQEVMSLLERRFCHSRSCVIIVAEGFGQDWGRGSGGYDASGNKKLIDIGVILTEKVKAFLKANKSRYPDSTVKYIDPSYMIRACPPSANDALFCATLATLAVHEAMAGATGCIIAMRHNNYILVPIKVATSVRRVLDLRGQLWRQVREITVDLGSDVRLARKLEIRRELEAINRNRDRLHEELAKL
In short: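 Measures ADP output of PFK (1.25 nM) at 0.1 mM ATP, 0.5 mM F6P, pH 8.0 TEA buffer with 5 mM MgCl2. No-enzyme wells define full inhibition; uninhibited enzyme wells define zero.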

[2] = qHTS profiling for inhibitors of Plasmodium falciparum proliferation (AID 504749); further: potency means the concentration at half of the fitted maximal effect;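 on activity, negative = inhibition: 0% = DMSO vehicle and full inhibition = artemisinin control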; on all read-outs here: nearly all actives have a fitted effect of over 60% in size; settings: P. falciparum in erythrocytes, SYBR Green DNA, 72 h; for activity, negative = inhibition: at 28.7 µM (top of the series)
In short: (§1)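 In a 72 h erythrocytic culture (37 C, humidified, 5% CO2) at 2.5% hematocrit and 0.3% starting parasitemia, compounds were tested; SYBR Green I in detergent lysis buffer stained parasite DNA overnight.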

3D7 = test: as above; settings: P. falciparum in erythrocytes, SYBR Green DNA, 72 h; series mostly up to 28.7 µM
In short: as §1

AA1029 = test: as above; settings: P. falciparum in erythrocytes, SYBR Green DNA, 72 h; series mostly up to 28.7 µM
In short: as §1

AS120 = test: as above; settings: P. falciparum in erythrocytes, SYBR Green DNA, 72 h; series mostly up to 28.7 µM
In short: as §1

ATS189 = test: as above; settings: P. falciparum in erythrocytes, SYBR Green DNA, 72 h; series mostly up to 28.7 µM
In short: as §1

CP185 = test: as above; settings: P. falciparum in erythrocytes, SYBR Green DNA, 72 h; series mostly up to 28.7 µM
In short: as §1

CP191 = test: as above; settings: P. falciparum in erythrocytes, SYBR Green DNA, 72 h; series mostly up to 28.7 µM
In short: as §1

CP194 = test: as above; settings: P. falciparum in erythrocytes, SYBR Green DNA, 72 h; series mostly up to 28.7 µM
In short: as §1

CP217 = test: as above; settings: P. falciparum in erythrocytes, SYBR Green DNA, 72 h; series mostly up to 28.7 µM
In short: as §1

CP237 = test: as above; settings: P. falciparum in erythrocytes, SYBR Green DNA, 72 h; series mostly up to 28.7 µM
In short: as §1

CP238 = test: as above; settings: P. falciparum in erythrocytes, SYBR Green DNA, 72 h; series mostly up to 28.7 µM
In short: as §1

CP252 = test: as above; settings: P. falciparum in erythrocytes, SYBR Green DNA, 72 h; series mostly up to 28.7 µM
In short: as §1

CP265 = test: as above; settings: P. falciparum in erythrocytes, SYBR Green DNA, 72 h; series mostly up to 28.7 µM
In short: as §1

CP286 = test: as above; settings: P. falciparum in erythrocytes, SYBR Green DNA, 72 h; series mostly up to 28.7 µM
In short: as §1

DFO2036 = test: as above; settings: P. falciparum in erythrocytes, SYBR Green DNA, 72 h; series mostly up to 28.7 µM
In short: as §1

DIV30 = test: as above; settings: P. falciparum in erythrocytes, SYBR Green DNA, 72 h; series mostly up to 28.7 µM
In short: as §1

Dd2 = test: as above; settings: P. falciparum in erythrocytes, SYBR Green DNA, 72 h; series mostly up to 28.7 µM
In short: as §1

N140 = test: as above; settings: P. falciparum in erythrocytes, SYBR Green DNA, 72 h; series mostly up to 28.7 µM
In short: as §1

P94_40 = test: as above; settings: P. falciparum in erythrocytes, SYBR Green DNA, 72 h; series mostly up to 28.7 µM
In short: as §1

CC(=O)OCC(=O)[C@@]1(O)CCC2C3CCC4=CC(=O)C=CC4(C)C3C(O)C[C@]21C (stereo not given in full)
inactive: Potency [1] | activity, negative = inhibition ([2]; parasite line A) 8.28% | activity, negative = inhibition ([2]; parasite line B) 10.3% | Potency (3D7) | Potency (AA1029) | Potency (AS120) | Potency (ATS189) | Potency (CP185) | Potency (CP191) | Potency (CP194) | Potency (CP217) | Potency (CP237) | Potency (CP238) | Potency (CP252) | Potency (CP265) | Potency (CP286) | Potency (DFO2036) | Potency (DIV30) | Potency (Dd2) | Potency (N140) | Potency (P94_40)

CC(=O)NC1[C@H]([C@H](O)[C@H](O)CO)OC(C(=O)O)=C[C@H]1N=C(N)N (stereo not given in full)
inactive: Potency [1] | activity, negative = inhibition ([2]; parasite line A) 4.99% | activity, negative = inhibition ([2]; parasite line B) 6.49% | Potency (3D7) | Potency (AA1029) | Potency (AS120) | Potency (ATS189) | Potency (CP185) | Potency (CP191) | Potency (CP194) | Potency (CP217) | Potency (CP237) | Potency (CP238) | Potency (CP252) | Potency (CP265) | Potency (CP286) | Potency (DFO2036) | Potency (DIV30) | Potency (Dd2) | Potency (N140) | Potency (P94_40)

Cc1cn([C@H]2CC(F)[C@@H](CO)O2)c(=O)[nH]c1=O (stereo not given in full)
inactive: Potency [1] | activity, negative = inhibition ([2]; parasite line A) 6.21% | activity, negative = inhibition ([2]; parasite line B) 4.03% | Potency (3D7) | Potency (AA1029) | Potency (AS120) | Potency (ATS189) | Potency (CP185) | Potency (CP191) | Potency (CP194) | Potency (CP217) | Potency (CP237) | Potency (CP238) | Potency (CP252) | Potency (CP265) | Potency (CP286) | Potency (DFO2036) | Potency (DIV30) | Potency (Dd2) | Potency (N140) | Potency (P94_40)

CC1(C(=O)O)CCC2(C)CCC3(C)C(=CC(=O)C4C5(C)CCC(O)C(C)(C)C5CCC43C)C2C1 (stereo not given)
inactive: Potency [1] | activity, negative = inhibition ([2]; parasite line A) 8.05% | activity, negative = inhibition ([2]; parasite line B) 1.81% | Potency (3D7) | Potency (AA1029) | Potency (AS120) | Potency (ATS189) | Potency (CP185) | Potency (CP191) | Potency (CP194) | Potency (CP217) | Potency (CP237) | Potency (CP238) | Potency (CP252) | Potency (CP265) | Potency (CP286) | Potency (DFO2036) | Potency (DIV30) | Potency (Dd2) | Potency (N140) | Potency (P94_40)

COC1CC2CCC(C)[C@](O)(O2)C(=O)C(=O)N2CCCCC2C(=O)OC(C(C)CC2CCC(O)C(OC)C2)CC(=O)C(C)/C=C(/C)C(O)C(OC)C(=O)C(C)CC(C)C=CC=C/C=C\1C (stereo not given in full)
active: Potency ([2]; parasite line A) 3550 nM | Potency ([2]; parasite line B) 1410 nM | Potency (3D7) 2000 nM | Potency (AA1029) 2240 nM | Potency (AS120) 1120 nM | Potency (ATS189) 3160 nM | Potency (CP185) 4470 nM | Potency (CP191) 2510 nM | Potency (CP194) 3380 nM | Potency (CP217) 3550 nM | Potency (CP237) 2820 nM | Potency (CP238) 3160 nM | Potency (CP252) 2510 nM | Potency (CP265) 2820 nM | Potency (CP286) 4470 nM | Potency (DFO2036) 1410 nM | Potency (DIV30) 953 nM | Potency (Dd2) 1580 nM | Potency (N140) 1260 nM | Potency (P94_40) 1410 nM
inactive: Potency [1]

OCC1OC(O)C(O)C(O)C1O (stereo not given)
inactive: Potency [1] | activity, negative = inhibition ([2]; parasite line A) -3.4% | activity, negative = inhibition ([2]; parasite line B) 8.64% | Potency (3D7) | Potency (AA1029) | Potency (AS120) | Potency (ATS189) | Potency (CP185) | Potency (CP191) | Potency (CP194) | Potency (CP217) | Potency (CP237) | Potency (CP238) | Potency (CP252) | Potency (CP265) | Potency (CP286) | Potency (DFO2036) | Potency (DIV30) | Potency (Dd2) | Potency (N140) | Potency (P94_40)

CCCCCCCCCCCCCCCC(=O)OC[C@H](O)[C@H]1OC[C@@H](O)[C@@H]1O
inactive: Potency [1] | activity, negative = inhibition ([2]; parasite line A) -0.407% | activity, negative = inhibition ([2]; parasite line B) -6.82% | Potency (3D7) | Potency (AA1029) | Potency (AS120) | Potency (ATS189) | Potency (CP185) | Potency (CP191) | Potency (CP194) | Potency (CP217) | Potency (CP237) | Potency (CP238) | Potency (CP252) | Potency (CP265) | Potency (CP286) | Potency (DFO2036) | Potency (DIV30) | Potency (Dd2) | Potency (N140) | Potency (P94_40)

CCCCC(=O)OCC(=O)[C@]1(O)Cc2c(O)c3c(c(O)c2[C@H](OC2CC(NC(=O)C(F)(F)F)C(O)C(C)O2)C1)C(=O)c1c(OC)cccc1C3=O (stereo not given in full)
inactive: Potency [1]
active: Potency ([2]; parasite line A) 2240 nM | Potency ([2]; parasite line B) 2510 nM | Potency (3D7) 1580 nM | Potency (AA1029) 2000 nM | Potency (AS120) 2000 nM | Potency (ATS189) 3160 nM | Potency (CP185) 2240 nM | Potency (CP191) 2510 nM | Potency (CP194) 3010 nM | Potency (CP217) 3160 nM | Potency (CP237) 1580 nM | Potency (CP238) 2510 nM | Potency (CP252) 2510 nM | Potency (CP265) 3160 nM | Potency (CP286) 1580 nM | Potency (DFO2036) 2510 nM | Potency (DIV30) 1900 nM | Potency (Dd2) 2240 nM | Potency (N140) 2000 nM | Potency (P94_40) 2000 nM

Cc1ccccc1N1C(=O)c2cc(N)ccc2N/C1=C\F
inactive: Potency [1] | activity, negative = inhibition ([2]; parasite line A) -6.61% | activity, negative = inhibition ([2]; parasite line B) -18.2% | Potency (3D7) | Potency (AA1029) | Potency (AS120) | Potency (ATS189) | Potency (CP185) | Potency (CP191) | Potency (CP194) | Potency (CP217) | Potency (CP237) | Potency (CP238) | Potency (CP252) | Potency (CP265) | Potency (CP286) | Potency (DFO2036) | Potency (DIV30) | Potency (Dd2) | Potency (N140) | Potency (P94_40)

CCCC(=O)O[C@]1(C(=O)COC(C)=O)CC[C@H]2C3C[C@H](F)C4=CC(=O)C=CC4(C)[C@@]3(F)[C@@H](O)CC21C (stereo not given in full)
inactive: Potency [1] | activity, negative = inhibition ([2]; parasite line A) -8.4% | activity, negative = inhibition ([2]; parasite line B) -24.8% | Potency (3D7) | Potency (AA1029) | Potency (AS120) | Potency (ATS189) | Potency (CP185) | Potency (CP191) | Potency (CP194) | Potency (CP217) | Potency (CP237) | Potency (CP238) | Potency (CP252) | Potency (CP265) | Potency (CP286) | Potency (DFO2036) | Potency (DIV30) | Potency (Dd2) | Potency (N140) | Potency (P94_40)
